Screening data (PubChem)
In the library only some 1.1% were active in any assay of this set; here they are far more common.
LAP4 TOR yeast – modulators of LAP4-GFP expression in yeast, primary screen, S. cerevisiae, multiplex flow cytometry, MLPCN library | GFP response vs DMSO, % at 10 µM | actives 0.34% (n = 320,000) | 3 h; median GFP as percent of DMSO wells | AID 2023, 2009;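 active = GFP response vs DMSO above a set limit, about the screen mean plus 3 SD, cut at about 150% in these data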
AGP1 TOR yeast – modulators of AGP1-GFP expression in yeast TOR pathway, primary screen, cell-based, multiplex flow cytometry, S. cerevisiae, MLPCN library. 3 h; GFP as percent of DMSO wells. GFP response vs DMSO, % at 10 µM. actives 0.02% (n = 320,000);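 active = GFP response relative to DMSO above a set limit, near screen average plus 3 SD, cut at about 150% in these data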;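 also: median GFP channel fluorescence of the gated AGP1 strain per well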
MEP2 TOR yeast – modulators of MEP2-GFP levels in yeast, primary screen, S. cerevisiae, multiplex flow cytometry, MLPCN library. S. cerevisiae MEP2-GFP strain, 3 h; 100% = DMSO control level. GFP response vs DMSO, % at 10 µM. actives 0.51% (n = 330,000). AID 2016, 2009;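 active = GFP response versus DMSO above a set limit, roughly screen mean plus 3 SD, cut at about 180% in these data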;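 also: median GFP fluorescence of the barcode-gated MEP2-GFP cells per well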
VLA-4 inh – inhibition in human VLA-4 binding assay, primary screen, VLA-4 allosteric modulator project, MLPCN library, flow cytometry, VLA-4 expressing cells. Integrin alpha-4 (Homo sapiens), P13612. ligand binding flow cytometry. inhibition, % (about 7 µM as worked out from the volumes in the protocol). actives 0.2% (n = 330,000); in the data active = inhibition above about 50%
Target sequence (P13612 whole entry, looked up): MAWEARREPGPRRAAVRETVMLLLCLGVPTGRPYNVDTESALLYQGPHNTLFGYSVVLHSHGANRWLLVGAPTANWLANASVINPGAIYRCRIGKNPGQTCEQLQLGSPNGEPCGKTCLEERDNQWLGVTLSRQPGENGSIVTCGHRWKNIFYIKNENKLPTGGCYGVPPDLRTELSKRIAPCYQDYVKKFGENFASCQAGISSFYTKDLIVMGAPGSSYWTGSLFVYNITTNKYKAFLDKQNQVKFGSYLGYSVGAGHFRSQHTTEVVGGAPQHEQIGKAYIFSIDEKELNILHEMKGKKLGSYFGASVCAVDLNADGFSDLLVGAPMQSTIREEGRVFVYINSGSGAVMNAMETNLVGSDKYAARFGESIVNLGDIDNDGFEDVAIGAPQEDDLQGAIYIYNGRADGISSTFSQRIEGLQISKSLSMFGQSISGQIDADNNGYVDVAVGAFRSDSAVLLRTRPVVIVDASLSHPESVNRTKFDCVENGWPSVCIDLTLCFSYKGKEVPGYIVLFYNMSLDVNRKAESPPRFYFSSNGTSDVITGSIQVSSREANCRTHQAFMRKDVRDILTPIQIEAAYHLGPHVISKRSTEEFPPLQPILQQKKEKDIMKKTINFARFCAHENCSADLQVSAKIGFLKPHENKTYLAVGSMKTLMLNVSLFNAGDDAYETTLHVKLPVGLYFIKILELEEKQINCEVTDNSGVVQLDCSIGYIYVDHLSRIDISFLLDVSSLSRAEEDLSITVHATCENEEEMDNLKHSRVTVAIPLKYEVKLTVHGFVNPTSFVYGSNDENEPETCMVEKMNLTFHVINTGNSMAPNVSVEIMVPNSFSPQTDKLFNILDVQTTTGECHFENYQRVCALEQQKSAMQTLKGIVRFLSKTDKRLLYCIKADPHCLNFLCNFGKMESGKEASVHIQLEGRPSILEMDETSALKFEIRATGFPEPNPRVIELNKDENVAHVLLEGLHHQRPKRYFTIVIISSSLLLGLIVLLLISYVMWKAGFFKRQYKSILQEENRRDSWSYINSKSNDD
RPL19A TOR yeast – RPL19A-GFP expression modulators in yeast, primary screen, cell-based, S. cerevisiae, multiplex flow cytometry, MLPCN | S. cerevisiae RPL19A-GFP strain, 3 h; hits give low values | percent response vs DMSO, % at 10 µM | actives 0.3% (n = 330,000);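 active = percent response vs DMSO below 50%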;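 also: median channel GFP fluorescence of the barcoded RPL19A-GFP strain; lower means less RPL19A-GFP as with rapamycin TOR inhibition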
CIT2 TOR yeast – modulators of CIT2-GFP expression in yeast, primary screen, S. cerevisiae, GFP fusion, multiplex flow cytometry, MLPCN library | S. cerevisiae CIT2-GFP strain, 3 h; 100 means same as DMSO wells | GFP response vs DMSO, % at 10 µM | actives 0.065% (n = 320,000);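 active = GFP response relative to DMSO above a set limit, near the screen mean plus 3 SD, cut at about 150% in these data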;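 also: ratio of well median GFP fluorescence to mean of DMSO wells on the plate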
VLA-4 mod pick – retest of VLA-4 allosteric modulators, confirmation, cell-based, cherry-picked plates, U937, HUTS-21 LIBS antibody; shares compounds with VLA-4 inh; U937 cells, HUTS-21 LIBS mAb binding, flow cytometry; LDV ligand present at threefold Kd; inhibition, % at 6.7 µM; actives 2% (n = 1,300); AID 2813, 2010; in the data active = inhibition above about 40%
Hits are given with their value; – = inactive; · = not tested or not shown; ! = not confirmed by another sample.

SMILES | LAP4 TOR yeast | AGP1 TOR yeast | MEP2 TOR yeast | VLA-4 inh | RPL19A TOR yeast | CIT2 TOR yeast | VLA-4 mod pick
C#CCOCCOCCOCCNc1nc(N2CCN(C(=O)CCCCCCCCCCNC(=O)Cn3cc(C[C@@H](C)O)nn3)CC2)nc(N2CCN(C(=O)CCCCCCCCCCNC(=O)[C@H](CCCCN)n3cc(C[C@@H](C)CC)nn3)CC2)n1 | – | – | – | – | – | – | ·
N#Cc1ccccc1NC(=O)COC(=O)c1ccc(F)cc1F | – | – | – | – | – | – | ·
CC1C(=O)N2CCCc3cc(NC(=O)c4ccccc4Br)cc1c32 (configuration not stated) | – | – | – | – | – | – | ·
CC(C)Cn1c(N)c(C(=O)COC(=O)c2ccc(Cl)cc2)c(=O)n(C)c1=O | – | – | – | – | – | – | ·
CC(=O)N1CCN(S(=O)(=O)c2ccc3c(c2)CCC(=O)N3)CC1 | – | – | – | – | – | – | ·
COc1cccc(CCNC(=O)CC2C(=O)NCCN2Cc2ccc(C)o2)c1 (configuration not stated) | – | – | – | – | – | – | ·
C[C@]12C=CC(=O)C=C1CC[C@@H]1[C@@H]2[C@@H](O)C[C@@]2(C)[C@H]1CC[C@]2(O)C(=O)CO | – | – | – | 59 | – | – | –
CCOc1ccc(Cl)cc1S(=O)(=O)N1CCC(C(=O)NC2CC2)CC1 | – | – | – | – | – | – | ·
CCN(CC)CCNC(=O)COc1ccc(OC)cc1 | – | – | – | 57! | – | – | –
COc1cccc(-n2c(Cc3cc(=O)[nH]c(=O)[nH]3)nnc2SCC(=O)N2CCCCC2)c1 | – | – | – | – | – | – | –
Cc1ccccc1OCC(=O)OCC(=O)Nc1cc(S(=O)(=O)N2CCCCC2)ccc1Cl | – | – | – | – | – | – | ·
O=C(NCc1ccco1)/C(=C/c1ccc(Br)cc1)NC(=O)c1ccco1 | – | – | – | – | – | – | ·
CCn1c(SCC(=O)N(C)CC(=O)Nc2ccc(F)c(F)c2F)nnc1-c1ccco1 | – | – | – | – | – | – | ·
CCCC[C@@H]1C=C(C(=O)O)[C@H](c2ccc(CC)cc2)N1S(=O)(=O)c1ccc(C)cc1 | – | – | – | – | – | – | –
Cc1ccc2[nH]c3c(=O)n(Cc4ccncc4)cnc3c2c1 | – | – | – | – | – | – | ·
Cc1cc(C)cc(NC(=O)c2ccc(CNc3c(N4CCCC4)c(=O)c3=O)cc2)c1 | – | – | – | – | – | – | ·
Cc1ccc(-n2c(CSc3nc(C)cc(C)n3)nnc2SCC(=O)N2CCCC2)cc1 | – | – | – | 50 | – | – | –
CCOc1cc(NC(=O)C(C)C)c(OCC)cc1NC(=O)Nc1ccccc1 | – | – | – | – | – | – | ·
COc1cc(/C=C/C(=O)OCC(=O)Nc2c(C)n(C)n(-c3ccccc3)c2=O)ccc1OCC#N | – | – | – | 61 | – | – | –
O=C1C2C3C=CC(C3)C2C(=O)N1/N=C/c1ccc(-c2ccccc2[N+](=O)[O-])o1 (configuration not stated) | – | – | – | – | – | – | ·
CCCCC[C@@H]1C=C(C(=O)O)[C@H](c2ccc(CC)cc2)N1S(=O)(=O)c1ccc(C)cc1 | – | – | – | – | – | – | –
O=C(NCCCN1CCC(Cc2ccccc2)CC1)c1ccc2nc(N3CCOCC3)sc2c1 | – | – | – | – | – | – | ·
O=C(NCCCn1ccnc1)c1ccc(N2CCCCC2)c([N+](=O)[O-])c1 | – | – | – | – | – | – | ·
Cc1cccc(NC(=O)CSCC(=O)N(CCC(C)C)c2c(N)n(Cc3ccccc3)c(=O)[nH]c2=O)c1 | – | – | – | – | – | – | ·
O=C(CSc1nnc(Cc2cc(=O)[nH]c(=O)[nH]2)n1-c1ccc(F)cc1)N1CCCCC1 | – | – | – | – | – | – | –
SMILES | LAP4 TOR yeast | AGP1 TOR yeast | MEP2 TOR yeast | VLA-4 inh | RPL19A TOR yeast | CIT2 TOR yeast | VLA-4 mod pick
CCCCCCNC1=NCCS1 | – | – | – | 53 | – | – | –
CCCC[C@@H]1C=C(C(=O)O)[C@H](c2ccc(Br)cc2)N1S(=O)(=O)c1ccc(C)cc1 | – | – | – | – | – | – | –
CC(=O)O[C@H]1[C@H](C)OC=C[C@@H]1OC(C)=O | – | – | – | – | – | – | ·
CCc1ccccc1NC(=O)CNC(=O)CSC(=S)N1CCCC1 | – | – | – | – | – | – | ·
CC12CCC(=O)C=C1CCC1C2C(O)CC2(C)C1CCC2(O)C(=O)CO (configuration not stated) | – | – | – | – | – | – | –
Nc1nc(Nc2ccccc2)nc(NC2CCCCC2)c1[N+](=O)[O-] | · | – | – | – | – | – | ·
Cc1cccc(-c2noc(CCCC(=O)N3CCOCC3)n2)c1 | – | – | – | – | – | – | ·
Nc1ncnc2nc(SCCOc3ccc(Cl)cc3)[nH]c12 | – | – | – | – | – | – | –
O=c1c2[nH]c3ccc(Br)cc3c2ncn1Cc1ccncc1 | – | – | – | – | – | – | –
CCOC(=O)CSc1ccc2nnc(-c3cccnc3)n2n1 | – | – | – | – | – | – | –
CCOC(=O)c1c(NC2=NS(=O)(=O)c3ccccc32)sc2c1CCC(C)C2 (configuration not stated) | – | – | – | 60 | – | – | –
CCS(=O)(=O)C1=NN2C(=N)/C(=C\c3ccc(OC(=O)c4ccco4)c(Br)c3)C(=O)N=C2S1 | – | – | – | – | – | – | ·
CC1Cc2ccccc2N1C(=O)C(C)n1cc(C(F)(F)F)cc(Cl)c1=O (configuration not stated) | – | – | – | – | – | – | ·
CC1CCCC(C)N1CCCNC(=O)c1ccc2nc(N3CCOCC3)sc2c1 (configuration not stated) | – | – | – | – | – | – | –
CC1CCN(c2nc3ccc(C(=O)NCCCN4CCCCC4C)cc3s2)CC1 (configuration not stated) | – | – | – | – | – | – | –
Cc1ccc2c(c1)C1CN(C)CCC1N2C(=O)c1cccc(S(=O)(=O)N2CC(C)CC(C)C2)c1 (configuration not stated) | – | – | – | – | – | – | ·
O=C(O)c1ccc(NCc2ccncc2)cc1 | – | – | – | – | – | – | ·
CCOc1ccc(NC(=O)CN(c2cc(C)cc(C)c2)S(=O)(=O)c2c(C)noc2C)cc1 | – | – | – | 53 | – | – | –
CCCCC[C@@H]1C=C(C(=O)O)[C@H](c2ccc3c(c2)OCO3)N1S(=O)(=O)c1ccc(C)cc1 | – | – | – | – | – | – | –
CCC(Cc1ccccc1)NS(=O)(=O)c1c(C)nc2sccn2c1=O (configuration not stated) | – | – | – | – | – | – | ·
